Results reported in PubChem BioAssay AID1159580 (chemical genetic matrix, 2015).
Where “and” joins values, the source holds several entries; their conditions need not be identical. Identical values can stand only once. Hit rate of the full screen: of about 5,500 compounds, about 2,000 (36%) were called active. Inconclusive results (about 18%) are left out. Rule as the data show it: active = normalized growth mostly below about 0.91 (no sharp cut-off); inconclusive = no clear call, values can overlap the other calls; inactive = mostly above about 0.92. The list shows a part of the results.

Test: chemical genetic growth profiling, strain panel (AID 1159580);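 also: tested at 20 µM; growth read once vehicle control cultures reached saturation at 30 °C; 1 = growth at the plate median or of vehicle wells; lower values mean less growth of the strain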
Details: S. cerevisiae deletion strains, growth OD

Measured: normalized growth

CC(=O)OC(C)C[N+](C)(C)C (stereo not given)
inactive: locus YAL013W, strain DEP1, stronger effect = lower value 1.02 and 1 | locus YAL021C, strain ccr4, stronger effect = lower value 1 | locus YAL026C, strain drs2, stronger effect = lower value 1 | locus YAL030W, strain snc1, stronger effect = lower value 1 | locus YAL040C, strain CLN3, stronger effect = lower value 0.999 | locus YBL061C, strain skt5, stronger effect = lower value 1.01 | locus YBR009C, strain hhf1, stronger effect = lower value 1 | locus YBR021W, strain FUR4, stronger effect = lower value 1.03 | locus YBR023C, strain chs3, stronger effect = lower value 1 | locus YBR171W, strain sec66, stronger effect = lower value 0.994 | locus YBR229C, strain ROT2, stronger effect = lower value 1.01 | locus YBR231C, strain swc5, stronger effect = lower value 0.991 | locus YBR279W, strain paf1, stronger effect = lower value 1 | locus YCL011C, strain gbp2, stronger effect = lower value 1.01 | locus YCL016C, strain dcc1, stronger effect = lower value 1.01 | locus YCL029C, strain bik1, stronger effect = lower value 1.01 | locus YCL061C, strain MRC1 (second series), stronger effect = lower value 1 | locus YCL069W, strain vba3, stronger effect = lower value 1 | locus YCR088W, strain abp1, stronger effect = lower value 1.01 | locus YDL005C, strain med2, stronger effect = lower value 1.02 | locus YDL035C, strain GPR1, stronger effect = lower value 1.03 | locus YDL040C, strain nat1, stronger effect = lower value 1 | locus YDL074C, strain BRE1, stronger effect = lower value 1.01 | locus YDL101C, strain DUN1, stronger effect = lower value 1 | locus YDL134C, strain PPH21, stronger effect = lower value 1.02 | locus YDL185W, strain tfp1, stronger effect = lower value 1.02 | locus YDL192W, strain arf1, stronger effect = lower value 1.02 | locus YDR001C, strain nth1, stronger effect = lower value 0.993 | locus YDR069C, strain doa4, stronger effect = lower value 0.988 | locus YDR101C, strain arx1, stronger effect = lower value 0.996 | locus YDR137W, strain rgp1, stronger effect = lower value 0.99 | locus YDR150W, strain NUM1, stronger effect = lower value 1.02 and 0.997 | locus YDR159W, strain sac3, stronger effect = lower value 1 | locus YDR162C, strain NBP2, stronger effect = lower value 1.05 | locus YDR195W, strain ref2 0.982 | locus YDR297W, strain sur2, stronger effect = lower value 1 | locus YDR318W, strain mcm21, stronger effect = lower value 1.01 | locus YDR334W, strain swr1, stronger effect = lower value 0.997 | locus YDR335W, strain msn5, stronger effect = lower value 0.998 | locus YDR363W, strain ESC2, stronger effect = lower value 0.965 | locus YDR388W, stronger effect = lower value 1.02 | locus YDR392W, strain spt3, stronger effect = lower value 1 | locus YDR502C, strain sam2, stronger effect = lower value 1.01 | locus YEL003W, strain gim4, stronger effect = lower value 1.01 | locus YEL037C, strain rad23, stronger effect = lower value 1 | locus YEL061C, strain CIN8 (second series), stronger effect = lower value 0.995 | locus YEL061C, strain CIN8, stronger effect = lower value 1.01 | locus YER002W, strain NOP16, stronger effect = lower value 0.981 | locus YER015W, strain faa2, stronger effect = lower value 0.988 | locus YER016W, strain bim1, stronger effect = lower value 0.994 | locus YER110C, stronger effect = lower value 1.02 | locus YER111C, strain swi4, stronger effect = lower value 1.01 | locus YER155C, strain BEM2 (second series), stronger effect = lower value 0.992 | locus YER155C, strain BEM2, stronger effect = lower value 1.01 | locus YER167W, strain BCK2, stronger effect = lower value 1.02 | locus YFR010W, strain ubp6, stronger effect = lower value 0.989 | locus YGL078C, strain dbp3, stronger effect = lower value 1.02 | locus YGL086W, strain mad1, stronger effect = lower value 1 | locus YGL167C, strain pmr1, stronger effect = lower value 1.01 | locus YGL173C, strain kem1, stronger effect = lower value 1 | locus YGL227W, strain vid30, stronger effect = lower value 0.986 | locus YGL240W, strain doc1, stronger effect = lower value 0.985 | locus YGL248W, strain PDE1, stronger effect = lower value 0.99 | locus YGL253W, strain hxk2, stronger effect = lower value 1 | locus YGR135W, strain pre9, stronger effect = lower value 1.06 | locus YGR252W, strain gcn5, stronger effect = lower value 1.04 | locus YHR013C, strain ard1, stronger effect = lower value 1.02 | locus YHR027C, strain rpn1, stronger effect = lower value 1 | locus YHR030C, strain SLT2, stronger effect = lower value 1.01 and 1.02 | locus YHR079C, strain IRE1 (second series), stronger effect = lower value 1.01 | locus YHR079C, strain IRE1, stronger effect = lower value 1 | locus YHR094C, strain hxt1, stronger effect = lower value 1.02 | locus YHR129C, strain ARP1, stronger effect = lower value 1 | locus YHR142W, strain chs7, stronger effect = lower value 1.01 | locus YHR200W, strain rpn10, stronger effect = lower value 1.02 | locus YIL066C, strain RNR3, stronger effect = lower value 1.02 | locus YIL073C, strain SPO22, stronger effect = lower value 1.13 | locus YIL125W, strain kgd1, stronger effect = lower value 1.01 | locus YIR030C, strain dcg1, stronger effect = lower value 1.01 | locus YJL092W, strain hpr5, stronger effect = lower value 0.993 | locus YJL095W, strain BCK1 (second series), stronger effect = lower value 1.01 | locus YJL095W, strain BCK1, stronger effect = lower value 1.02 and 1.03 | locus YJL115W, strain asf1, stronger effect = lower value 0.995 | locus YJL129C, strain trk1, stronger effect = lower value 0.987 | locus YJL134W, strain LCB3, stronger effect = lower value 1.01 | locus YJL154C, strain vps35, stronger effect = lower value 1.01 | locus YJL164C, strain tpk1, stronger effect = lower value 1.01 | locus YJL166W, strain qcr8, stronger effect = lower value 0.976 | locus YJL168C, strain set2, stronger effect = lower value 1.01 | locus YJL187C, strain SWE1 (second series), stronger effect = lower value 1.02 | locus YJL187C, strain SWE1, stronger effect = lower value 1.01 | locus YJR043C, strain POL32, stronger effect = lower value 1.02 | locus YJR066W, strain TOR1, stronger effect = lower value 0.985 | locus YJR075W, strain HOC1, stronger effect = lower value 1.02 | locus YKL009W, strain mrt4, stronger effect = lower value 1.04 | locus YKL068W, stronger effect = lower value 1.02 | locus YKL085W, strain MDH1 (second series), stronger effect = lower value 1.01 | locus YKL085W, strain MDH1, stronger effect = lower value 1.01 | locus YKL160W, strain elf1, stronger effect = lower value 0.987 | locus YKL190W, strain CNB1, stronger effect = lower value 1.02 | locus YKR001C, strain vps1, stronger effect = lower value 1.02 | locus YKR026C, strain gcn3, stronger effect = lower value 0.985 | locus YKR091W, strain srl3, stronger effect = lower value 0.996 | locus YLL001W, strain dnm1, stronger effect = lower value 0.97 | locus YLL026W, stronger effect = lower value 0.989 | locus YLL041C, strain sdh2, stronger effect = lower value 1.01 | locus YLR027C, strain aat2, stronger effect = lower value 0.989 | locus YLR039C, strain RIC1, stronger effect = lower value 1.06 | locus YLR058C, strain SHM2, stronger effect = lower value 1.01 | locus YLR102C, strain apc9, stronger effect = lower value 1 | locus YLR113W, strain HOG1, stronger effect = lower value 0.981 | locus YLR221C, strain rsa3, stronger effect = lower value 1 | locus YLR258W, strain gsy2, stronger effect = lower value 1 | locus YLR262C, strain YPT6 (second series), stronger effect = lower value 0.994 | locus YLR262C, strain YPT6, stronger effect = lower value 1.05 | locus YLR268W, strain sec22, stronger effect = lower value 1.01 | locus YLR320W, strain mms22, stronger effect = lower value 0.999 | locus YLR330W, strain CHS5, stronger effect = lower value 1.01 | locus YLR342W, strain FKS1 (second series), stronger effect = lower value 1.05 | locus YLR342W, strain FKS1, stronger effect = lower value 1 | locus YLR357W, strain rsc2, stronger effect = lower value 0.981 | locus YLR370C, strain arc18, stronger effect = lower value 1 | locus YLR371W, strain rom2, stronger effect = lower value 1.01 | locus YLR384C, strain iki3, stronger effect = lower value 0.996 | locus YLR418C, strain cdc73, stronger effect = lower value 1.06 | locus YML016C, strain PPZ1, stronger effect = lower value 0.999 | locus YML032C, strain rad52, stronger effect = lower value 1.01 | locus YML120C, strain ndi1, stronger effect = lower value 1 | locus YML124C, strain tub3, stronger effect = lower value 1.01 | locus YMR058W, strain fet3, stronger effect = lower value 0.991 | locus YMR078C, strain ctf18, stronger effect = lower value 1.02 | locus YMR125W, strain sto1, stronger effect = lower value 0.993 | locus YMR129W, stronger effect = lower value 0.993 | locus YMR205C, strain PFK2, stronger effect = lower value 1 | locus YMR223W, strain ubp8, stronger effect = lower value 1.07 | locus YMR231W, strain pep5, stronger effect = lower value 0.994 | locus YMR307W, strain GAS1, stronger effect = lower value 1.03 | locus YNL067W, strain RPL9B, stronger effect = lower value 1.02 | locus YNL071W, strain lat1, stronger effect = lower value 0.999 | locus YNL153C, strain GIM3, stronger effect = lower value 1.01 | locus YNL175C, strain NOP13, stronger effect = lower value 1.01 | locus YNL183C, strain NPR1, stronger effect = lower value 0.969 | locus YNL197C, strain WHI3, stronger effect = lower value 1 | locus YNL209W, strain ssb2, stronger effect = lower value 1 | locus YNL224C, strain SQS1, stronger effect = lower value 0.983 | locus YNL233W, strain BNI4, stronger effect = lower value 1.01 | locus YNL248C, strain rpa49, stronger effect = lower value 0.988 | locus YNL250W, strain rad50, stronger effect = lower value 1.05 | locus YNL271C, strain bni1, stronger effect = lower value 1.02 | locus YNL298W, strain CLA4, stronger effect = lower value 1.02 | locus YNL307C, strain MCK1, stronger effect = lower value 1.03 | locus YNL322C, strain KRE1 (second series), stronger effect = lower value 1.01 | locus YNL322C, strain KRE1, stronger effect = lower value 1.01 | locus YNR049C, strain mso1, stronger effect = lower value 1.01 | locus YNR052C, strain pop2, stronger effect = lower value 1.01 | locus YOL012C, strain htz1 1.09 | locus YOL147C, strain pex11, stronger effect = lower value 1.02 | locus YOR001W, strain rrp6, stronger effect = lower value 0.987 | locus YOR061W, strain CKA2, stronger effect = lower value 1.01 | locus YOR069W, strain VPS5, stronger effect = lower value 1.01 | locus YOR070C, strain gyp1, stronger effect = lower value 1 | locus YOR080W, strain dia2, stronger effect = lower value 1.01 | locus YOR083W, strain WHI5 (second series), stronger effect = lower value 1 | locus YOR083W, strain WHI5, stronger effect = lower value 0.977 | locus YOR106W, strain vam3, stronger effect = lower value 0.994 | locus YOR136W, strain idh2, stronger effect = lower value 1.01 | locus YOR144C, strain elg1, stronger effect = lower value 1.01 | locus YOR184W, strain ser1, stronger effect = lower value 1.02 | locus YOR231W, strain MKK1, stronger effect = lower value 0.947 | locus YOR265W, strain rbl2, stronger effect = lower value 1 | locus YOR270C, strain vph1, stronger effect = lower value 1.02 | locus YOR290C, strain snf2, stronger effect = lower value 0.989 | locus YOR316C, strain cot1, stronger effect = lower value 1.01 | locus YPL051W, strain arl3, stronger effect = lower value 0.999 | locus YPL055C, strain LGE1, stronger effect = lower value 1.02 | locus YPL078C, strain atp4, stronger effect = lower value 0.981 | locus YPL106C, strain sse1, stronger effect = lower value 1.01 | locus YPL240C, strain hsp82, stronger effect = lower value 1 | locus YPL241C, strain CIN2, stronger effect = lower value 1 | locus YPL256C, strain CLN2, stronger effect = lower value 1.03 | locus YPR119W, strain clb2, stronger effect = lower value 1.01 | locus YPR141C, strain kar3, stronger effect = lower value 1.01 | locus YPR163C, strain tif3, stronger effect = lower value 1.02 | locus YPR167C, strain met16, stronger effect = lower value 1.01 | strain wtn01, stronger effect = lower value 1
